Rows were chosen to be rich in hits. Some 2.9% of all compounds tested hit in one or more screens of this group.
ATXN2 expr inh – Primary qHTS for Inhibitors of ATXN expression; HEK-293 ATXN2-luciferase reporter, luminescence, 24 h; Potency, µM (titrated, usually from 57 µM), actives largely listed as inhibitors; 360,000 compounds, 0.72% hits; AID 1745845, 2022; also: nearly all actives have a fitted effect of over 55% in size
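ATXN2-luciferase reporter cells (luciferase flanked by upstream and downstream ATXN2 gene portions) were treated 24 h at 37 °C with compounds at up to 57 uM. SteadyGlo luminescence gave expression; GF-AFC fluorescence gave viability.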
A549 tox – Nrf2 qHTS screen for inhibitors: counterscreen for cytotoxicity | A549 ARE-Fluc cells, CellTiter-Fluor viability, 18-24 h | Potency, µM (doses to about 46 µM), most hits filed as inhibitors | 390,000 compounds, 0.16% hits | AID 504648, 2011
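A549 ARE_Fluc cells in 5% FBS OPTI-MEM were exposed to compounds in concentration-response for 18-24 h at 37 deg C. Viability was read by CellTiter-Fluor fluorescence (Ex 405/Em 525) after 30 min, before the luciferase read.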
Nrf2 inh – Nrf2 qHTS screen for inhibitors. A549 ARE-Fluc reporter, luciferase luminescence, 18-24 h. Potency, µM (highest dose often 46 µM), hits mostly inhibitors. 360,000 compounds, 2.1% hits. AID 504444, 2011; also: nearly all actives have a fitted effect of over 60% in size
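A549 ARE_Fluc cells, 5000/well, 5% FBS OPTI-MEM; compounds in dose-response, 18-24 h at 37 °C/5% CO2; CellTiter-Fluor viability read (Ex 405/Em 525), then BugLite luciferase luminescence = Nrf2 activity.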
S2 tox – Viability Counterscreen for Primary qHTS for Inhibitors of ATXN expression | S2 cells (HEK-293 line with an ATXN2-luciferase reporter) viability, CellTiter-Fluor protease fluorescence, 24 h | Potency, µM (doses to about 56.7 µM), usual class: cytotoxic | 400,000 compounds, 0.49% hits; also: nearly all actives have a fitted effect of over 40% in size
Nrf2 ARE act – qHTS of Nrf2 Activators. AREc32 ARE-luciferase reporter (MCF7-derived line), luminescence, 24 h. Potency, µM (series often up to 46.1 µM), most hits filed as activators. 410,000 compounds, 0.31% hits; also: nearly all actives have a fitted effect of over 65% in size
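Steps: seed AREc32_Fluc cells (1000/well, 5% FBS OPTI-MEM); incubate overnight at 37 deg C; add 23 nL compound; incubate 24 hr; add Steady-Glo; hold 30 min RT; read luminescence.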
Large screens that a line does not name were inactive. Calls follow the shape of the dose curve; as a rule, active = well fitted curve in the direction sought with a large enough effect; inconclusive = small, poorly fitted or top-dose-only effect, or another doubt; inactive = no such curve, though single readings can be large; an effect the other way counts as inactive or inconclusive.

NC(=O)c1ccsc1NC(=O)c1cccs1	Nrf2 ARE act inconclusive
CCC(=O)Nc1cc(-c2nn(C)c(=O)c3ccccc23)ccc1N1CCCCC1	none
S=C(NC1CCCC1)N1CCN(c2cccc(Cl)c2)CC1	A549 tox inconclusive, Nrf2 inh inconclusive
CCn1c(CNC(=O)COc2ccc(C(C)C)cc2)nnc1SCC(=O)Nc1ccccc1C(C)C	Nrf2 inh 16µM
COC(=O)c1ccc(C(=O)OC)c(NC(=O)COC(=O)c2ccc(OC)c(OC)c2OC)c1	none
COc1ccc(NC(=O)c2ccc(-c3ccccc3)cc2)cc1NS(=O)(=O)c1ccc(F)cc1	ATXN2 expr inh inconclusive, Nrf2 inh 15µM
C[C@H]1CN([C@@H](C)CO)C(=O)c2cccc(NC(=O)Nc3ccc(C(F)(F)F)cc3)c2O[C@@H]1CN(C)Cc1ccc(Cl)c(Cl)c1	A549 tox inconclusive, Nrf2 inh inconclusive, S2 tox 14.1µM
CCOC(=O)C1CCN(C(=O)c2oc3ccc(S(=O)(=O)N4CC(C)CC(C)C4)cc3c2C)CC1 (stereo not drawn)	A549 tox inconclusive, Nrf2 inh 18µM
N/C(=N\OC(=O)c1cccc(F)c1)c1ccccc1	Nrf2 inh inconclusive, Nrf2 ARE act 11µM
CCOC(=O)O[C@]1(C(=O)OCCl)CC[C@@H]2[C@H]3CCC4=CC(=O)C=C[C@]4(C)[C@@H]3[C@@H](O)C[C@@]21C	none (no result: A549 tox, Nrf2 inh, S2 tox, Nrf2 ARE act)
Cc1nnc(SCC(=O)Nc2sc3c(c2C#N)CCCC3)[nH]c1=O	none (no result: Nrf2 inh)
Cc1cc2c(cc1S(=O)(=O)CCC(=O)N1CCCC(C)C1)OCC(=O)N2 (stereo not drawn)	none
COc1ccc(-c2nc(N)n(C(=O)c3ccc(C)cc3)n2)cc1	Nrf2 inh 10.3µM
CN(C(=O)c1ccc(NC(=O)Cc2cccc(NC(=O)C3CCCN(C(=O)C4CCC4)C3)c2)cc1)C1CC1 (stereo not drawn)	none
O=C(NCc1cccnc1)/C(=C\c1ccc(-c2ccc(Br)cc2)o1)S(=O)(=O)c1ccccc1	ATXN2 expr inh 7.1µM, A549 tox inconclusive, Nrf2 inh inconclusive, S2 tox 14µM, Nrf2 ARE act inconclusive
Cc1nn(-c2ccccc2)c(N2CCCC2)c1/C=N/NC(=O)c1cccc(S(=O)(=O)Nc2ccc(Cl)cc2)c1	A549 tox inconclusive, Nrf2 inh 5.8µM
C[C@@]12CCC=C[C@H]1[C@H](c1ccc3ccccc3c1Br)N(Cc1ccccc1)C2=O	ATXN2 expr inh inconclusive, S2 tox 35µM, Nrf2 ARE act inconclusive
COc1ccc(-n2ncc(C(=O)N3CCN(c4ccccn4)CC3)c2C2CCN(C(=O)OC(C)(C)C)CC2)cc1	none (no result: ATXN2 expr inh, S2 tox)
CCc1ccc(S(=O)(=O)Nc2ccc(O)c3c(=O)cc(-c4ccccc4Cl)oc23)cc1	none
CCCn1c(CC)nc([N+](=O)[O-])c1S(=O)(=O)c1ccccc1	ATXN2 expr inh inconclusive, A549 tox inconclusive, Nrf2 inh 20.6µM (no result: S2 tox)
CCc1ccc(OC)c(S(=O)(=O)Nc2ccc(Cc3ccncc3)cc2)c1	Nrf2 inh 18.4µM
O=C(CCSc1nnc(-c2ccncc2)o1)Nc1cccc(Cl)c1	Nrf2 inh 20.6µM
CC(C)OC(=O)c1ccc(NCc2cc(O)ccc2O)cc1	ATXN2 expr inh inconclusive, Nrf2 ARE act 12.6µM (no result: S2 tox)
CCN1/C(=C/C=C/C=C/C=C/c2sc3ccccc3[n+]2CC)Sc2ccccc21	ATXN2 expr inh inconclusive, A549 tox inconclusive, Nrf2 inh 20.6µM, S2 tox inconclusive
NC(=O)COC(=O)c1ccccc1Nc1ccc(SC(F)F)cc1	Nrf2 inh inconclusive
Cc1nnc2n(c1=O)C(CS(=O)(=O)c1ccc3ccccc3c1)CS2 (stereo not drawn)	none
Cc1ccc(OCc2cc(C(=O)NC3CCc4ccccc43)no2)cn1 (stereo not drawn)	Nrf2 inh 13µM
CN1CCN(C(=O)c2cc(COc3ccc(F)cc3Cl)on2)CC1c1ccccc1 (stereo not drawn)	A549 tox inconclusive, Nrf2 inh 13µM
CCN(CC)S(=O)(=O)c1ccc(C)c(NC(=S)Nc2cccc(S(=O)(=O)N3CCCCCC3)c2)c1	Nrf2 inh 23µM, S2 tox inconclusive
COc1ccc(N(CC(=O)N/N=C/c2ccc(F)cc2)S(=O)(=O)c2ccccc2)cc1	none
CCOC(=O)c1ccc(OCC(=O)c2ccc(O)cc2O)cc1	Nrf2 inh inconclusive, S2 tox inconclusive
Cc1nc2nc(-c3ccccc3)cn2nc1C	ATXN2 expr inh 16µM, A549 tox inconclusive (no result: S2 tox)
COc1cc(OC)cc(-c2cc3nc(C)c(CCC(=O)NCCc4cccc(C)c4)c(C)n3n2)c1	Nrf2 inh 10.3µM
Cc1ccc(-n2c(CC#N)n[nH]c2=S)c(C)c1	none
O=c1c2ccccc2nc(COc2ccccc2)n1/N=C/c1cc([N+](=O)[O-])ccc1O	ATXN2 expr inh inconclusive, S2 tox inconclusive
Cc1cc(Sc2nnc(/N=C/N(C)C)s2)c2ccccc2n1	Nrf2 inh 7.31µM, S2 tox inconclusive (no result: ATXN2 expr inh)
COc1cc(Cl)c(C)cc1NC(=O)CCn1c(=O)c2cccn2c2cccnc21	Nrf2 inh inconclusive (no result: ATXN2 expr inh, S2 tox)
NC(Cc1ccc(Cl)cc1)c1csc(Nc2ccc(C(F)(F)F)cn2)n1 (stereo not drawn)	S2 tox 31.6µM (no result: A549 tox, Nrf2 inh)
COc1ccc2cc3c(N)nn(C(=O)c4cccc(F)c4)c3nc2c1	Nrf2 inh inconclusive (no result: ATXN2 expr inh)
Fc1cc2nc(-c3ccncc3)[nH]c2cc1F	S2 tox inconclusive
Cc1cc(C)c2c(N)c(C(=O)NN3CC(=O)N(c4ccccc4)CC3=O)sc2n1	none (no result: ATXN2 expr inh)
CCN1CCN(c2ncnc3c2cnn3-c2cc(Cl)ccc2C)CC1	S2 tox inconclusive (no result: Nrf2 inh)
O=C1/C(=C/c2ccc(N3CCOCC3)o2)SC(=Nc2ccccc2)N1CCc1c[nH]c2ccccc12	ATXN2 expr inh 18µM, A549 tox inconclusive, Nrf2 inh inconclusive, S2 tox inconclusive, Nrf2 ARE act inconclusive
Oc1ccc(-c2csc(Nc3ncccn3)n2)cc1	Nrf2 inh inconclusive
Cc1ccc(/C=N/n2cnc3sc(C)c(C)c3c2=O)o1	none
CCC(=O)Nc1c2c(nn1-c1ccc(OC)cc1)CSC2	none (no result: ATXN2 expr inh)
CC1(C)OC(=O)C(=NNc2ccccc2[N+](=O)[O-])C(=O)O1	Nrf2 inh inconclusive (no result: ATXN2 expr inh)
Cc1ccc(S(=O)(=O)Nc2ccc3nc(C)sc3c2)c(C)c1	Nrf2 inh inconclusive
CC(C)CC(NC(=O)OCc1ccccc1)C(=O)NC(Cc1c[nH]c2ccccc12)C(=O)O (stereo not drawn)	none (no result: A549 tox, Nrf2 inh)
CC1=NN(C(=O)CCc2ccccc2)C(c2ccccc2)C1 (stereo not drawn)	none
Cc1nn(Cc2ccc(Cl)cc2Cl)c(C)c1NC(=O)NC12CC3CC(CC(C3)C1)C2	Nrf2 inh 20.6µM
COc1ccccc1NC(=O)NNC(=O)CCc1ccccc1	none
COc1ccc(NC(=O)CC(C)S(=O)(=O)c2cc3c(cc2C)NC(=O)CO3)cc1OC (stereo not drawn)	none
CCOc1ccc(CCNC(=O)c2cc3sc(CC)cc3n2C)cc1OCC	Nrf2 inh 18µM (no result: ATXN2 expr inh, S2 tox)
CN(C)/C(CN1CCN(C=O)CC1)=C1\N=C(c2ccccc2)OC1=O	Nrf2 inh 23.1µM

Compound activity deposited in PubChem by National Center for Advancing Translational Sciences (NCATS).
